# Reference: the supplement of paper PMC10849652
# Targets with a hit are over-represented here; the source holds about 7,900 in all. About 0.6% of all pairs of compound and target were hits. A number with no mark means an inactive call.
# How the values were obtained:
# Assay in all cases: log2 fold change, soluble protein after heating vs DMSO (PISA); higher = thermal stabilisation; K562 cells, 10 uM, 30 min; active = over 0.2 and 3.5 SD of the protein, either way, in both replicates (recomputed)
# [1] = compound: CC1=C(C=C(C=C1)NC(=O)C2=CC(=CC=C2)C(C)(C)C#N)NC3=CC4=C(C=C3)N=CN(C4=O)C
# In short: (§1)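 Soluble protein was quantified by TMTpro 16plex LC-MS/MS after channel sums were equalised. It was obtained as the supernatant after 21,000xg for 90 min from pooled aliquots of K562 cells (2×10^6 cells/mL, 10 μM compound, 30 min) heated for 3 min across 48°C-58°C and extracted in PBS with 0.5% NP-40 at 4°C. Thermal stability values are relative to control samples and come from duplicates. They are given as log2 fold changes.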
# [2] = compound: CC1=C(C=C(C=C1)NC(=O)C2=CC(=CC=C2)N(C)C)NC(=O)C3=CC=C(C=C3)O
# In short: as §1
# [3] = compound: CC1=CC=C(C=C1)SC2=C3C=C(SC3=CN=C2)C(=O)N
# In short: as §1
# [4] = compound: CC1=NC(=CC=C1)C2=C(N=C(N2)C(C)(C)C)C3=CC4=NC=CN=C4C=C3
# In short: as §1
# Nexturastat A = compound: CCCCN(Cc1ccc(C(=O)NO)cc1)C(=O)Nc1ccccc1 [Nexturastat A]
# In short: as §1
# vemurafenib = compound: CCCS(=O)(=O)Nc1ccc(F)c(C(=O)c2c[nH]c3ncc(-c4ccc(Cl)cc4)cc23)c1F [vemurafenib]
# In short: as §1
# [5] = compound: CCCS(=O)(=O)Nc1ccc(F)c(C(=O)c2c[nH]c3ncc(Cl)cc23)c1F
# In short: as §1
# [6] = compound: CCCc1cc(C)[nH]c(=O)c1CNC(=O)c1cc(-c2ccnc(N3CCN(C)CC3)c2)cc2c1cnn2C(C)C
# In short: as §1
# givinostat = compound: CCN(CC)Cc1ccc2cc(COC(=O)Nc3ccc(C(=O)NO)cc3)ccc2c1 [givinostat]
# In short: as §1
# barasertib = compound: CCN(CCCOc1ccc2c(Nc3cc(CC(=O)Nc4cccc(F)c4)[nH]n3)ncnc2c1)CCOP(=O)(O)O [barasertib]
# In short: as §1
# [7] = compound: CC[C@@H]1C(=O)N(C)c2cnc(Nc3ccc(C(=O)NC4CCN(C)CC4)cc3OC)nc2N1C1CCCC1
# In short: as §1
# volasertib = compound: CC[C@@H]1C(=O)N(C)c2cnc(Nc3ccc(C(=O)N[C@H]4CC[C@H](N5CCN(CC6CC6)CC5)CC4)cc3OC)nc2N1C(C)C [volasertib]
# In short: as §1
# [8] = compound: CC[C@H](C)N1C=C(C2=C(C=C(C=C21)C3=CN=C(C=C3)N4CCNCC4)C(=O)NCC5=C(C=C(NC5=O)C)C)C
# In short: as §1
# epoxomicin = compound: CC[C@H](C)[C@@H](C(=O)N[C@@H]([C@@H](C)O)C(=O)N[C@@H](CC(C)C)C(=O)[C@]1(CO1)C)NC(=O)[C@H]([C@@H](C)CC)N(C)C(=O)C [epoxomicin]
# In short: as §1
# [9] = compound: CCn1c(C(=O)N(C2CC2)C2CC2)cc2c3c(ncn3C)c(Nc3cc(C)n(C)n3)nc21
# In short: as §1
# [10] = compound: CCn1cc(-c2ccnc3[nH]c(-c4cccc(CN(C)C)c4)cc23)c(-c2ccc(NC(=O)N(C)C)cc2)n1
# In short: as §1
# [11] = compound: CN(C)CC(=O)Nc1ccc2[nH]c(=O)c3ccccc3c2c1
# In short: as §1
# rosiglitazone = compound: CN(CCOC1=CC=C(C=C1)C[C@H]2C(=O)NC(=O)S2)C3=CC=CC=N3 (racemic) [rosiglitazone]
# In short: as §1
# [12] = compound: CN1C2=C(C3=C1C(=O)N(N=C3)CC4=CC(=CC=C4)N)SC(=C2)S(=O)C
# In short: as §1
# [13] = compound: CN1CCC(CNc2ccc3ncc(-c4cccc(OC(F)(F)F)c4)n3n2)CC1
# In short: as §1
# UniProt O60333, sequence (O60333 whole entry, looked up): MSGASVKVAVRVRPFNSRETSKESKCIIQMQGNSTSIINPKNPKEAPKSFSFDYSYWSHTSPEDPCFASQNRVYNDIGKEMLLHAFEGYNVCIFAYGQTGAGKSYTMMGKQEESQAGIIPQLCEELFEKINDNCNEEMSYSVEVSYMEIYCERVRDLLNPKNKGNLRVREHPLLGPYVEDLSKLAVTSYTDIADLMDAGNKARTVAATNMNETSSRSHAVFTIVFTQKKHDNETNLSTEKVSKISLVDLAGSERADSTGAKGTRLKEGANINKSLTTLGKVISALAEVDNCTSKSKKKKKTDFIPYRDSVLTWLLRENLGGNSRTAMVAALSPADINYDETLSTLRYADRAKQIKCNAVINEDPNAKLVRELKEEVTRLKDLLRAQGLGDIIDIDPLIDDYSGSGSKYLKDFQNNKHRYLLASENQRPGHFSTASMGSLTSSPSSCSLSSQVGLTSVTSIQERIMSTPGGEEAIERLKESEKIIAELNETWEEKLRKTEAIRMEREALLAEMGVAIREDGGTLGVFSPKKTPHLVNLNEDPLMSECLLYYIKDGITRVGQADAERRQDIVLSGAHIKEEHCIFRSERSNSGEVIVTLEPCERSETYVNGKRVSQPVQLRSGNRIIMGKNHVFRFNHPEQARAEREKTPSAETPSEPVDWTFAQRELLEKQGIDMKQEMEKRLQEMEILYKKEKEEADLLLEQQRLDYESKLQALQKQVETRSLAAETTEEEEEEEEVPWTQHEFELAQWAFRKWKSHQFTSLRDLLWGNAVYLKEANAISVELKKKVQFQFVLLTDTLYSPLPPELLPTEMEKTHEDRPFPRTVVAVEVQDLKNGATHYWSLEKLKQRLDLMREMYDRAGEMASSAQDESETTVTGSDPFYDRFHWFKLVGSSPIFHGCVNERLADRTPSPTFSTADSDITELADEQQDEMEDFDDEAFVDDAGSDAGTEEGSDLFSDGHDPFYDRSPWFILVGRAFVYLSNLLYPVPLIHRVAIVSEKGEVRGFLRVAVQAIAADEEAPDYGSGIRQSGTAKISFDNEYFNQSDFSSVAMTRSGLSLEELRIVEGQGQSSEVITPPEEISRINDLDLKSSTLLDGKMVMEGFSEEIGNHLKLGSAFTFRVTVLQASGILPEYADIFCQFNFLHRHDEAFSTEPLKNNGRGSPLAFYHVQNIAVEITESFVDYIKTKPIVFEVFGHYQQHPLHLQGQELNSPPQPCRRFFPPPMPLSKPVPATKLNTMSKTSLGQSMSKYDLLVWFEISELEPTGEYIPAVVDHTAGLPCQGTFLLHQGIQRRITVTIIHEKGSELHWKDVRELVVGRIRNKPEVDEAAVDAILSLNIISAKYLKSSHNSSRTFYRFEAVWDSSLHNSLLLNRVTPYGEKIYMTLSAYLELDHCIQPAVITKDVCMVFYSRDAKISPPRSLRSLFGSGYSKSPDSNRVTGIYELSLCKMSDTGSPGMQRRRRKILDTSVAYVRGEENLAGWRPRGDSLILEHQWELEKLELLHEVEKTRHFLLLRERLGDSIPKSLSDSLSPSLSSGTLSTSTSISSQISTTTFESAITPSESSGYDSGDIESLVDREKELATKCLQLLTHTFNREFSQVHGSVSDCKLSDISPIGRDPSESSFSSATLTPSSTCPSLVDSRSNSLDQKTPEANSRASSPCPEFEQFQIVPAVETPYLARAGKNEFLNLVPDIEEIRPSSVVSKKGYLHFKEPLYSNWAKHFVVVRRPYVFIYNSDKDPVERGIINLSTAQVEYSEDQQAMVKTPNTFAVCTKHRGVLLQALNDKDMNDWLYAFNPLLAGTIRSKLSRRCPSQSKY
# UniProt Q96LU5, sequence (Q96LU5 whole entry, looked up): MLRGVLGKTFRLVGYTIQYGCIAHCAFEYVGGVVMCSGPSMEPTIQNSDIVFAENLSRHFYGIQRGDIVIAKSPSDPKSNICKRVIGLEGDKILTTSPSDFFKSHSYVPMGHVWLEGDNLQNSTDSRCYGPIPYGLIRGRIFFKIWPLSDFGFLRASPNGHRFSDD
# UniProt Q96G25, sequence (Q96G25 whole entry, looked up): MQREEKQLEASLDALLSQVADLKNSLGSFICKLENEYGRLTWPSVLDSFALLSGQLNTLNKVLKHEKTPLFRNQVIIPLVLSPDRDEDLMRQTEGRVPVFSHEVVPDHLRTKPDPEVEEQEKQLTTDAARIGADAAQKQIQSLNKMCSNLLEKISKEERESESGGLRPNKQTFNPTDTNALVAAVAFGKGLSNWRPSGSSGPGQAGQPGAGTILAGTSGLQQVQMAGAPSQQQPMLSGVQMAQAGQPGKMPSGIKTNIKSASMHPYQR
# UniProt P27816, sequence (P27816 whole entry, looked up): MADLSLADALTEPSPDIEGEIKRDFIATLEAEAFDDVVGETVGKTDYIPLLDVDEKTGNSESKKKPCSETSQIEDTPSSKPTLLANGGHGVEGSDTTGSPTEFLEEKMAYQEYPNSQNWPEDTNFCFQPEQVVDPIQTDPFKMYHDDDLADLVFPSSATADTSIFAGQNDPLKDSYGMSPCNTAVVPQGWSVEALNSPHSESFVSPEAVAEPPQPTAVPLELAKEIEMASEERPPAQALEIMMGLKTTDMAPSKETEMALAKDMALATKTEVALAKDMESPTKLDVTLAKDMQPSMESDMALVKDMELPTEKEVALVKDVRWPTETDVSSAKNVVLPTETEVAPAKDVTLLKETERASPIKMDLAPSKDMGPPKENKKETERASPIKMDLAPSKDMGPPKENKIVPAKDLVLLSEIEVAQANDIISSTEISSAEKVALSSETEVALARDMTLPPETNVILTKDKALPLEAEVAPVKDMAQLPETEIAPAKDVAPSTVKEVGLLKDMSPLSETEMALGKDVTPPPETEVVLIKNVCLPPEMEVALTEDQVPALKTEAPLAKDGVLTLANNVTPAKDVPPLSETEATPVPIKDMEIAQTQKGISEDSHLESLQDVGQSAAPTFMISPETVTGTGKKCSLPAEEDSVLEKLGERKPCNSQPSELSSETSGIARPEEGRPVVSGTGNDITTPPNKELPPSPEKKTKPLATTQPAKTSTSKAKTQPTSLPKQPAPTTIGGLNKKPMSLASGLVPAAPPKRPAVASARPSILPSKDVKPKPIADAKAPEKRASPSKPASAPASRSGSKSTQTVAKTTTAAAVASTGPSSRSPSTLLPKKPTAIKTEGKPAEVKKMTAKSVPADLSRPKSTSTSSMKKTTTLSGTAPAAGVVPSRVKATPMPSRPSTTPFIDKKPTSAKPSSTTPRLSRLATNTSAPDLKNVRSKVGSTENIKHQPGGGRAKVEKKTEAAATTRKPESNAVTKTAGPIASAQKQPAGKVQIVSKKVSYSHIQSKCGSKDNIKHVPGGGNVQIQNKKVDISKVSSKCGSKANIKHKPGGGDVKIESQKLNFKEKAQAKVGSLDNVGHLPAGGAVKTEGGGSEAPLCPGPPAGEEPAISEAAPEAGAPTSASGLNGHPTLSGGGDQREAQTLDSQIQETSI
Target,log2 fold change [1],log2 fold change [2],log2 fold change [3],log2 fold change [4],log2 fold change (Nexturastat A),log2 fold change (vemurafenib),log2 fold change [5],log2 fold change [6],log2 fold change (givinostat),log2 fold change (barasertib),log2 fold change [7],log2 fold change (volasertib),log2 fold change [8],log2 fold change (epoxomicin),log2 fold change [9],log2 fold change [10],log2 fold change [11],log2 fold change (rosiglitazone),log2 fold change [12],log2 fold change [13]
MAP4 (UniProt P27816),-0.006,0.007,-0.018,-0.01,0.003,-0.018,-0.007,0.002,-0.004,-0.046,0.011,0.049,-0.041,-0.003,0.018,-0.002,-0.03,-0.021,-0.004,0.037
KIF1B isoform 4 (UniProt O60333),-0.07,0.058,0.008,0.024,0.024,0.002,0.043,0.018,0.122,0.073,-0.042,-0.11,0.052,0.039,-0.015,-0.005,0.123,0.059,-0.001,-0.299 (active)
MED8 isoform 2 (UniProt Q96G25),-0.085,0.038,-0.03,0.089,0.045,0.36 (active),-0.027,0.081,-0.038,-0.059,0.027,0.1,0.046,-0.051,0.009,,-0.075,0.007,0.052,
IMMP1L (UniProt Q96LU5),0.003,0.067,0.008,-0.029,-0.085,-0.055,-0.031,0.273,-0.048,-0.024,-0.012,-0.055,-0.02,-0.015,-0.031,,0.017,-0.003,-0.097,
